The record followed here is PubChem BioAssay (NCATS).

A number with no mark means an inactive call. Results filed as inconclusive are left out. Calls of active or inactive are those of the source. Calls follow the shape of the dose curve; as a rule, active = well fitted curve in the direction sought with a large enough effect; inconclusive = small, poorly fitted or top-dose-only effect, or another doubt; inactive = no such curve, though single readings can be large; an effect the other way counts as inactive or inconclusive.

Experiment [1] deals with Zika virus NS2B-NS3 protease (linked construct). Put plainly: Primary screen NINDS Rhodamine qHTS for Zika virus inhibitors (AID 1347160). Also: % is scaled to controls: 0 for no effect and ±100 for the full control effect; nearly all actives have a fitted effect of over 55% in size. An outline of the steps:
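Purified NS2B-NS3 protease with the NS2B hydrophilic domain joined by a flexible linker (25 nM) in 10 mM Tris-HCl pH 8.0, 0.01% Tween 20, preincubated 15 min at RT with compound; Rhodamine110 peptide substrate 1.5 µM; fluorescence change over 15 min; 4-parameter Hill fit.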
In general terms: Quantitative high-throughput screening tests each substance at several concentrations.

The target in experiment [2] is Calcium and integrin-binding protein 1 (Homo sapiens) (UniProt Q99828). Put plainly: Primary qHTS for Identification of Calcium Integrin Binding Protein 1 (CIB1) Competitor (AID 1508620).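 Also: GST tagged CIB1 binding a fluorescein labelled alphaIIb integrin peptide tracer; top concentration of the series differs between compounds; % is scaled to controls: 0 for no effect and ±100 for the full control effect.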 In outline: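 Fluorescence polarization competition: CIB1-GST (1 uM final) preincubated with compound 15 min at room temperature, then FITC-labeled alphaIIb peptide (100 nM final) added for another 15 min. Polarization read at Ex 480/Em 540.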

Experiment [3] can be described thus: Primary qHTS for inhibitors of nuclear receptor binding SET domain protein 2 (NSD2) in an isogenic RCH-ACV NSD2 p.E1099K mutant (9B) (AID 1645876). Also: nearly all actives have a fitted effect of over 70% in size. Also: potency is read from the fitted curve at half-maximal effect.
Experiment [4] deals with Glutathione peroxidase 1 (Homo sapiens) (UniProt P07203). Put plainly: Primary qHTS Assay for Inhibitors of Recombinant Selenoprotein Glutathione Peroxidase 1 (GPX1) (AID 1845191). Also: nearly all actives have a fitted effect of over 65% in size. An outline of the steps:
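Recombinant GPX1 (10 nM final) was preincubated with compound for 30 min at room temperature, then reacted with 1 mM GSH, 0.5 mM CHP, 0.5 mM NADPH and 100 nM glutathione reductase; NADPH fluorescence (340/450 nm) was read at 0 and 15 min.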

In experiment [5] the target is Phospholipid hydroperoxide glutathione peroxidase GPX4 (Homo sapiens) (UniProt P36969). Put plainly: Primary qHTS Assay for Inhibitors of Recombinant Selenoprotein Glutathione Peroxidase 4 (GPX4) (AID 1845192). Also: % is scaled to controls: 0 for no effect and ±100 for the full control effect; nearly all actives have a fitted effect of over 65% in size. In outline:
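GR-coupled readout: 100 nM GR, 1 mM GSH, 0.5 mM NADPH; NADPH fluorescence (ex 340/em 450 nm) read at t=0 and after 15 min RT. GPX4 200 nM, preincubated 30 min with compound; substrate 0.5 mM CHP.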

Experiment [6] concerns the target Luciferin 4-monooxygenase (Photinus pyralis) (UniProt P08659). Put plainly: Primary firefly luciferase (FLuc) qHTS assay for identification of artifact compounds. (AID 1845220). Also: nearly all actives have a fitted effect of over 60% in size. The conditions noted are these: outcome: dose series up to 54.1 µM unless noted. An outline of the steps:
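In this counter-screen for luciferase artifacts, test compounds met substrate (10 uM each luciferin and ATP) before 10 nM enzyme started the reaction. Light output was measured 5 min later.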

Experiment [7] can be described thus: Primary fluorescence-based thiol-reactive (MSTI) qHTS assay for identification of artifact compounds. (AID 1845221).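 Also: thiol-reactive compounds lower the probe fluorescence signal; nearly all actives have a fitted effect of over 65% in size.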 In outline:
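One-hour, room-temperature, dark incubation of compound with 4 uM MSTI in PBS (pH 7.4, 2% DMSO) precedes a fluorescence read at 525 nm excitation, 598 nm emission; Hill-equation fitting yields concentration-response values.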

Experiment [8] concerns Nanoluciferase (engineered Oplophorus gracilirostris luciferase). Put plainly: Primary Nanoluciferase (NLuc) qHTS assay for identification of artifact compounds. (AID 1845222).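 Also: NLuc secreted into diluted conditioned medium of S16 cells; 0% = DMSO and -100% = no enzyme.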 An outline of the steps: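 Using secreted nanoluciferase in S16 culture medium (0.22 um filtered, 1:55 dilution), compounds were preincubated 15 min at RT. Signal was generated with Nano-Glo reagent (1:100) over 5 min.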

The next experiment relates to CRL-7250. Put plainly: Cytotoxic Profiling of Annotated Libraries Using Quantitative High-Throughput Screening (AID 1296008). Also: nearly all actives have a fitted effect of over 60% in size. Also: potency is read from the fitted curve at half-maximal effect. As to max response: % is scaled to controls: 0 for no effect and ±100 for the full control effect. The conditions noted are these: Five cell lines viability, CellTiter-Glo ATP luminescence, 48-72 h; max response: hits give low values. In outline:
(§1)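 Compounds were pin-transferred onto cells and incubated 48 or 72 hr at 37 degree Celsius, 95% humidity. CellTiter-Glo was added, plates sat 10 min at room temperature, then ATP-coupled luminescence was imaged as the viability read-out.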
(In general: In ATP-based viability assays light output follows the ATP content of the culture.)

The subject of the next experiment is HEK293. The experiment is described as above. Conditions: Five cell lines viability, CellTiter-Glo ATP luminescence, 48-72 h; max response: hits give low values. An outline of the steps:
as §1

The subject of a further experiment is HaCat. The description is as above. Conditions: Five cell lines viability, CellTiter-Glo ATP luminescence, 48-72 h; max response: hits give low values. In outline:
as §1

The next experiment concerns NIH3T3. The experiment is described as above. The conditions noted are these: Five cell lines viability, CellTiter-Glo ATP luminescence, 48-72 h; max response: hits give low values. An outline of the steps: as §1
The subject of another experiment is C33A. Put plainly: Primary qHTS to identify gynecologic anti-cancer compounds using libraries of approved drugs and bioactive compounds (AID 1345084). Also: nearly all actives have a fitted effect of over 55% in size. Also: potency is read from the fitted curve at half-maximal effect. Conditions: Gynecologic cancer cell panel viability, ATPlite luminescence, 48 h; series mostly up to 57.5 µM. In outline: (§2)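 In this quantitative HTS, cell killing is estimated from loss of ATP-dependent luciferase light. Cells see five compound concentrations over a 48 h exposure.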

The next experiment has as its system Es-2. The description is as above. Conditions: Gynecologic cancer cell panel viability, ATPlite luminescence, 48 h; series mostly up to 57.5 µM. In outline:
as §2

In another experiment the test system is Hek293T. The description is as above. The conditions noted are these: Gynecologic cancer cell panel viability, ATPlite luminescence, 48 h, control line for the selectivity index; series mostly up to 57.5 µM. In outline: as §2
A further experiment deals with OV90. Described as above. Conditions: Gynecologic cancer cell panel viability, ATPlite luminescence, 48 h; series mostly up to 57.5 µM. An outline of the steps: as §2
The next experiment has as its system PA-1. The experiment is described as above. The conditions noted are these: Gynecologic cancer cell panel viability, ATPlite luminescence, 48 h; series mostly up to 57.5 µM. An outline of the steps:
as §2

A further experiment deals with Tov-21-G. The experiment is described as above. Conditions: Gynecologic cancer cell panel viability, ATPlite luminescence, 48 h; series mostly up to 57.5 µM. An outline of the steps:
as §2

A further experiment has as its system Tov112D. The description is as above. Conditions: Gynecologic cancer cell panel viability, ATPlite luminescence, 48 h; series mostly up to 57.5 µM. In outline:
as §2

Another experiment concerns CASKI. Described as above. The conditions noted are these: Gynecologic cancer cell panel viability, ATPlite luminescence, 48 h; series mostly up to 57.5 µM. An outline of the steps: as §2

Phospholipid hydroperoxide glutathione peroxidase GPX4 (Homo sapiens), sequence (P36969 whole entry, looked up): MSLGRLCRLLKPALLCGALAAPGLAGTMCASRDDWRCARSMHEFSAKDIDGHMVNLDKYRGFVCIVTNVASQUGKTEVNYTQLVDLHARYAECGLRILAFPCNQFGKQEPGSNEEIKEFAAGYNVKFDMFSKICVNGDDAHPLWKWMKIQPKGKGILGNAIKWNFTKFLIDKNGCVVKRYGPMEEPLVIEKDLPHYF
Calcium and integrin-binding protein 1 (Homo sapiens), sequence (Q99828 whole entry, looked up): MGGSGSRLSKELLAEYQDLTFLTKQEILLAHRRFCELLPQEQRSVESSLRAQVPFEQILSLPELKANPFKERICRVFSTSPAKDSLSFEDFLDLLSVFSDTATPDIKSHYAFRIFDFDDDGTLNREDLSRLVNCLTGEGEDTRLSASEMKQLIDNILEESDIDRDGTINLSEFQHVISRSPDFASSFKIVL
Glutathione peroxidase 1 (Homo sapiens), sequence (P07203 whole entry, looked up): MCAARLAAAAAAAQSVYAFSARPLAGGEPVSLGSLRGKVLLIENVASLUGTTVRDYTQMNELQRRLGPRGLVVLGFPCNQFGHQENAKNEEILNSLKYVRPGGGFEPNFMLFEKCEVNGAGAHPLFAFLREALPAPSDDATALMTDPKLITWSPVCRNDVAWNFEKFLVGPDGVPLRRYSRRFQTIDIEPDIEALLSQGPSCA

Take `COC1CC(O[C@H]2CC[C@]3(C)C4CC[C@]5(C)[C@@H](C6=CC(=O)OC6)[C@@H](OC(C)=O)C[C@]5(O)C4CC[C@@H]3C2)OC(C)C1O` (stereo partly drawn): the Potency entry in experiment [1], in experiment [2], in [4], in experiment [5], in experiment [7] and in [8] was “inactive” each time. Also, the Potency in [3] was 224 nM (active); in the experiment on CRL-7250 it was 317 nM (active); in the experiment on HEK293 it was 502 nM (active); in the experiment on HaCat, 796 nM (active); with C33A, 891 nM (active); in the experiment on Es-2, 891 nM (active). For the same molecule, the Potency was 1000 nM (active) in the experiment with Hek293T; 3160 nM (active) with OV90; 891 nM (active) in the experiment with PA-1; 708 nM (active) in the experiment with Tov-21-G; 251 nM (active) with Tov112D. In addition, the call in experiment [6] was inactive. Further, the max response in the experiment on NIH3T3 was -14.3%.
For `CC(C)[C@H](NC(=O)c1nn(Cc2ccc(F)cc2)c2ccccc12)C(N)=O`, the Potency entry in [1], in experiment [2], in [3], in experiment [4], in experiment [5] and in experiment [7] was “inactive” in each case. In addition, the Potency result (in experiment [8]; in the experiment on C33A; with CASKI; in the experiment on Es-2; with Hek293T; with OV90) was “inactive” each time. Also, the Potency result in the experiment on PA-1, with Tov-21-G and in the experiment with Tov112D was “inactive” throughout. Also, the outcome in experiment [6] was inactive. For the same molecule, the max response is -7.52% in the experiment on CRL-7250, -11.8% in the experiment on HEK293 and -27.5% with NIH3T3.
On to `CC(=O)OC[C@]12C[C@H](OC(=O)CC(C)C)C(C)=C[C@H]1O[C@@H]1[C@H](O)C[C@@]2(C)[C@]12CO2`, for which the Potency entry in [1], in [2], in experiment [4], in [5], in [7] and in experiment [8] was “inactive” each time. The Potency is 632 nM (active) in experiment [3]; 3170 nM (active) in the experiment on CRL-7250; 563 nM (active) with HEK293; 6320 nM (active) in the experiment with HaCat; 893 nM (active) in the experiment with NIH3T3; 2820 nM (active) with C33A. The Potency with Es-2 was 3980 nM (active); in the experiment with Hek293T, 1000 nM (active); in the experiment on OV90, 4470 nM (active); in the experiment on PA-1 it was 1000 nM (active); in the experiment with Tov-21-G, 4470 nM (active); with Tov112D it was 2240 nM (active). Besides, the outcome in [6] was “inactive [at 25.7 µM]”.
With `C=C1[C@@H](C)[C@H]2[C@H](Cc3ccccc3)NC(=O)[C@]23[C@H](OC(C)=O)/C=C/[C@](C)(O)C(=O)[C@@H](C)C/C=C/[C@H]3[C@@H]1O`, the Potency result in experiment [1], in experiment [2], in experiment [4], in [5], in [7] and in experiment [8] was “inactive” throughout. Moreover, the Potency result with C33A, with CASKI, in the experiment on Hek293T and in the experiment with Tov112D was “inactive” throughout. The Potency in [3] was 728 nM (active); in the experiment with CRL-7250, 259 nM (active); in the experiment with HEK293 it was 731 nM (active); in the experiment on HaCat, 23100 nM (active); in the experiment with OV90, 1260 nM (active); with PA-1, 1780 nM (active). In addition, the molecule was called inactive in experiment [6].
In the case of `CN1C[C@@H]2CN(c3ccc(-c4ccccc4)nn3)C[C@@H]2C1`, the Potency result in experiment [1], in experiment [2], in experiment [3], in experiment [4], in experiment [5] and in experiment [7] was “inactive” in each case. Moreover, the Potency result (in experiment [8]; with C33A; in the experiment with Es-2; with Hek293T; with OV90; in the experiment on PA-1) was “inactive” each time. The Potency result in the experiment with Tov-21-G and in the experiment on Tov112D was “inactive” each time. The molecule was called inactive (in experiment [6]; with NIH3T3). For the same molecule, the results for the max response in the experiment with CRL-7250, in the experiment on HEK293 and in the experiment on HaCat were 2.36%, -5.4% and -2.1%, respectively.
